Source: PubChem BioAssay AID651640 (Broad Institute, 2012)
The whole screen tested about 350,000 compounds, of which about 6,000 (1.7%) were called active. Not shown: some 5% with an inconclusive outcome. The sample holds actives, similar compounds and a random draw of the others, so the mix is not that of the screen. Values without a mark were called inactive. Cut-off read from the data, not from the text of the source: active = CPE inhibition above about 20% (passing the limit was not always enough); inconclusive = no clear call, values can overlap the other calls; tested in BHK-21 cells.

Assay: inhibitors of DENV2 cytopathic effect, primary screen, cell-based, plate reader, single concentration (AID 651640);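 note: 0% = median of neutral control wells and 100% = median of positive control wells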
Conditions: DENV2-infected cells, cytopathic effect rescue, at 9.99 µM, stronger effect = higher value

Q: For `COc1ccc(C(=O)NCCSc2ccccc2C)cc1`, which CPE inhibition is on record?
A: -6.82%

Q: For `O=C(C[C@H]1CC[C@H]2[C@@H](COC[C@@H](O)CN2C(=O)c2ccc3c(c2)OCO3)O1)NC1Cc2ccccc2C1`, which CPE inhibition is on record?
A: 32.6% (active)

Q: With `Cc1cc(C)n2c(Nc3c(C)cccc3C)c(CCc3ccccc3)nc2n1` as the compound, how does the CPE inhibition read?
A: 20.8% (active)

Q: With `CCc1cccc(NC(=O)O[C@H]2[C@H](OC(=O)Nc3ccccc3-c3ccccc3)[C@H](OC(=O)Nc3ccccc3-c3ccccc3)[C@@H](OC)O[C@@H]2CO)c1` as the compound, how does the CPE inhibition read?
A: 1.23%

Q: With `O=C(C[C@H]1CC[C@@H]2[C@H](COC[C@H](O)CN2Cc2ccccc2F)O1)NC1CCC1` as the compound, how does the CPE inhibition read?
A: -4.44%

Q: For `CCN(Cc1ccccc1)C(=O)CN1C(=S)NC(C)(C)CC1C` (configuration not stated), which CPE inhibition is on record?
A: 65.7% (active)

Q: For `C[C@H](CO)N1C[C@H](C)[C@H](CN(C)C(=O)Nc2cccc(Cl)c2Cl)OCc2ccccc2-c2ccccc2C1=O`, which CPE inhibition is on record?
A: -3.92%

Q: With `COc1ccc(-n2nc3c(c2NC(=O)Cc2cccc(C)c2)CS(=O)C3)cc1` (configuration not stated) as the compound, how does the CPE inhibition read?
A: 99.5% (active)

Q: With `COc1ccc(CN2[C@@H](CO)[C@@H]3c4ccccc4N(C(=O)Nc4ccccc4)C[C@@H]32)cc1` as the compound, how does the CPE inhibition read?
A: -9.93%

Q: Which CPE inhibition does the source give for `CCCN1C[C@@H](C)[C@@H](OC)CN(C)C(=O)c2ccc(NC(=O)CC(F)(F)F)cc2OC[C@H]1C` here?
A: 1.09%

Q: With `COc1ccc(/C=C/C(=O)c2c(O)cc(OC)cc2OC)cc1` as the compound, how does the CPE inhibition read?
A: -8.14%

Q: Which CPE inhibition does the source give for `CCCc1nc2ccccc2n1C(C)C(=O)NC(C)(C)C` (configuration not stated) here?
A: 34.6% (active)

Q: With `Cn1cnc(S(=O)(=O)N2C[C@H](O)COC[C@@H]3O[C@H](CC(=O)NCc4cccc(F)c4)CC[C@H]32)c1` as the compound, how does the CPE inhibition read?
A: -0.815%

Q: With `COc1ccc(NC(=O)N(C)C[C@H]2OCCCC[C@H](C)Oc3ccc(NS(=O)(=O)c4ccc(Cl)cc4)cc3C(=O)N([C@@H](C)CO)C[C@H]2C)cc1` as the compound, how does the CPE inhibition read?
A: 12.8%

Q: With `Cc1ccc(-n2nc3c(c2NC(=O)CCC2CCCCC2)CS(=O)C3)cc1` (configuration not stated) as the compound, how does the CPE inhibition read?
A: -3.75%

Q: With `C[C@@H]1CN([C@H](C)CO)C(=O)c2cc(C#CCC3CCCC3)cnc2O[C@H]1CN(C)C(=O)c1cnccn1` as the compound, how does the CPE inhibition read?
A: 4.48%

Q: Which CPE inhibition does the source give for `CN1c2ccc(-c3ccc(C#N)cc3)cc2[C@@H]2[C@@H](CCN2C(=O)C2CCCCC2)[C@H]1CO` here?
A: -20.7%

Q: With `COc1ccc2c3c([nH]c2c1)[C@H](CO)N(Cc1nccs1)CC31CCN(Cc2ccncc2)CC1` as the compound, how does the CPE inhibition read?
A: 6.23%

Q: With `CCN(CC)S(=O)(=O)c1ccc(Cl)c(NC(=O)c2ccncc2)c1` as the compound, how does the CPE inhibition read?
A: 2.11%

Q: With `O=C1CN(S(=O)(=O)c2ccccc2)C[C@H]2[C@H](c3ccc(C4=CCCC4)cc3)[C@@H](CO)N12` as the compound, how does the CPE inhibition read?
A: -1.48%

Q: For `C[C@@H]1CCCCO[C@@H](CN(C)C(=O)NC2CCCCC2)[C@H](C)CN([C@@H](C)CO)C(=O)c2cc(NC(=O)Nc3ccc(F)cc3)ccc2O1`, which CPE inhibition is on record?
A: 24.1% (active)

Q: Which CPE inhibition does the source give for `O=C(c1ccccc1F)N1C[C@H]2[C@@H](c3ccccc31)[C@@H](CO)N2C(=O)c1ccc(F)cc1` here?
A: -13.2%

Q: Which CPE inhibition does the source give for `COCC(=O)N(C)C[C@H]1Oc2cc(C#CC(C)C)ccc2S(=O)(=O)N([C@H](C)CO)C[C@@H]1C` here?
A: -1.85%

Q: For `COc1cccc(NC(=O)N[C@@H]2CC[C@H](CC(=O)Nc3ccccc3)O[C@@H]2CO)c1`, which CPE inhibition is on record?
A: 3.12%

Q: With `C[C@@H]1CN([C@H](C)CO)C(=O)c2cc(NC(=O)Nc3ccccc3)ccc2O[C@@H](C)CCCCO[C@H]1CN(C)Cc1ccc(C(F)(F)F)cc1` as the compound, how does the CPE inhibition read?
A: -1.92%

Q: Which CPE inhibition does the source give for `O=C(C[C@H]1CC[C@@H]2[C@H](COC[C@@H](O)CN2C(=O)Nc2cccc(F)c2)O1)NCc1ccccc1F` here?
A: 0.633%

Q: With `COc1cccc(S(=O)(=O)N2C[C@@H](O)COC[C@H]3O[C@H](CC(=O)N4CCCCC4)CC[C@@H]32)c1` as the compound, how does the CPE inhibition read?
A: -9.51%

Q: For `CO[C@@H]1CN(C)C(=O)c2cc(NC(=O)c3ccccc3)ccc2OC[C@@H](C)N(C(C)=O)C[C@@H]1C`, which CPE inhibition is on record?
A: -5.72%

Q: Which CPE inhibition does the source give for `O=C(NCCCCc1ccccc1)C1CC(c2ccc([N+](=O)[O-])cc2)=NO1` (configuration not stated) here?
A: 15.1%

Q: For `CCCC#Cc1ccc([C@@H]2[C@@H](CO)N3C(=O)CN(C(=O)c4ccncc4)C[C@@H]23)cc1`, which CPE inhibition is on record?
A: 0.156%

Q: For `COc1ccc(NC(=O)Nc2ccc3c(c2)OC[C@@H](C)NC[C@@H](C)[C@H](OC)CN(C)C3=O)cc1`, which CPE inhibition is on record?
A: -3.84%

Q: For `CO[C@H]1CN(C)C(=O)c2ccc(NC(C)=O)cc2OC[C@H](C)N(CC2CC2)C[C@@H]1C`, which CPE inhibition is on record?
A: -14.7%

Q: For `COc1cccc(S(=O)(=O)N[C@H]2C=C[C@@H](CC(=O)NCc3ccccc3)O[C@@H]2CO)c1`, which CPE inhibition is on record?
A: -4.65%

Q: For `CCOC(=O)[C@]12CCC=C1N(Cc1ccccc1)C(=O)[C@H](CC(=O)N1CCCC1)C2`, which CPE inhibition is on record?
A: 29.8% (active)

Q: For `C[C@H]1CN([C@@H](C)CO)C(=O)c2ccccc2-c2ccccc2CO[C@H]1CN(C)S(=O)(=O)c1ccccc1C#N`, which CPE inhibition is on record?
A: -1.68%

Q: For `CCOc1ccc(C(=O)Nc2ccc(CN3CCOCC3)cc2)cc1Cl`, which CPE inhibition is on record?
A: 29.8% (active)

Q: Which CPE inhibition does the source give for `C=C1C(=O)[C@]23C[C@H]1CCC2[C@@]1(C)C(C[C@@H]3O)[C@](C)(C(=O)O)CC[C@@H]1O` (some centres not stated) here?
A: 74.8% (active)

Q: For `COC(=O)[C@@]1(CCS(=O)(=O)c2ccccc2)N=C(c2ccc(OCCCO)cc2)O[C@H]1c1ccccc1N=[N+]=[N-]`, which CPE inhibition is on record?
A: -1.34%

Q: Which CPE inhibition does the source give for `CNC[C@H]1Oc2cc(C#Cc3ccccc3)ccc2S(=O)(=O)N([C@@H](C)CO)C[C@@H]1C` here?
A: 10.6%

Q: For `OC[C@H]1[C@@H](c2ccc(C#Cc3ccccc3F)cc2)[C@H]2CN(CC3CCOCC3)CCCCN21`, which CPE inhibition is on record?
A: -16.8%

Q: Which CPE inhibition does the source give for `COc1cccc(S(=O)(=O)N2CC3(CCN(C)CC3)c3c(n(C)c4cc(OC)ccc34)[C@H]2CO)c1` here?
A: 3.74%

Q: With `COc1cccc(-c2cn(CC[C@H]3CC[C@H](NC(=O)CN(C)C)[C@H](CO)O3)nn2)c1` as the compound, how does the CPE inhibition read?
A: -8.73%
